Screening data (PubChem)
LASV entry inh: qHTS for Inhibitors of binding or entry into cells for Lassa Virus; AID 540256, 2011; Potency, µM (highest dose often 37.9 µM), for inactives: top-dose activity change, negative = inhibition, most hits filed as inhibitors; 1.2% of 300,000 active; Lassa virus pseudotype entry inhibition, cell reporter; calls by dose curve; tested in HEK293 cells; further: potency means the concentration at half of the fitted maximal effect; nearly all actives have a fitted effect of over 50% in size
Vaccinia Venus: qHTS for Stage-Specific Inhibitors of Vaccinia Orthopoxvirus: Venus Reporter Primary qHTS; Vaccinia virus Venus reporter expression, fluorescence; Potency, µM (highest dose often 36.5 µM), inactives show top-dose activity change, negative = inhibition, most hits filed as inhibitors; 0.46% of 330,000 active; calls by dose curve; tested in A549 cells; further: potency means the concentration at half of the fitted maximal effect; nearly all actives have a fitted effect of over 30% in size
Marburg entry inh: qHTS for inhibitors of binding or entry into cells for Marburg Virus; Marburg virus pseudotyped entry inhibition, cell reporter; Potency, µM (titrated, usually from 37.8 µM), for inactives: at the top dose activity change, negative = inhibition, most hits filed as inhibitors; 1.8% of 300,000 active; calls by dose curve; tested in HEK293 cells; further: potency means the concentration at half of the fitted maximal effect
VACV mCherry inh: qHTS for Stage-Specific Inhibitors of Vaccinia Orthopoxvirus: mCherry Reporter Primary qHTS | Vaccinia virus mCherry reporter infection, fluorescence | Potency, µM (highest dose often 36.5 µM), without a hit: at the highest dose activity change, negative = inhibition, hits mostly inhibitors | 0.63% of 310,000 active; calls by dose curve; tested in A549 cells; further: potency means the concentration at half of the fitted maximal effect; nearly all actives have a fitted effect of over 35% in size
FMDV antiviral: High Throughput Screening for Foot and Mouth Disease Virus Antivirals; FMDV antiviral cell-based qHTS; Potency, µM (doses to about 57.9 µM), for inactives: at the highest dose activity change, negative = inhibition, hits mostly inhibitors; 1.2% of 410,000 active; AID 1159524, 2015; calls by dose curve; tested in HEK293T cells; further: read-out not given here; potency means the concentration at half of the fitted maximal effect; nearly all actives have a fitted effect of over 45% in size
HCMV antiviral: qHTS Assay for inhibitors of the human cytomegalovirus (HCMV) | HFF cells, HCMV-luciferase reporter, 72 h; stronger effect = lower value | activity change, negative = inhibition, % at 57.5 µM | 4.5% of 410,000 active; in the data active means activity change below about -60%; inconclusive means no clear call, values can overlap the other calls; inactive means above about -39%
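HFF cells seeded 16 h at 37C, treated with compounds, infected with luciferase-reporter HCMV at MOI 1 PFU/cell; luciferase read at 72 h post infection, normalized to buffer-only and Salinomycin controls.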
Numbers without * were called inactive; [ ] = dose if it differs, or a comment. A selection: hits, their analogues and other compounds. The true share with any hit is near 6.5%. On the % scale 0 is the no-effect control and ±100 the full control effect.

Results for Oc1ccccc1/C=N/Nc1nccnc1Cl ?
LASV entry inh: 13µM*; Marburg entry inh: inconclusive; FMDV antiviral: 38%; HCMV antiviral: -100*

How did O=C(O)c1cc(N2C(=O)C=CC2=O)cc(N2C(=O)C=CC2=O)c1 do in these assays?
LASV entry inh: -20%; Vaccinia Venus: -19%; Marburg entry inh: 10µM*; VACV mCherry inh: -19%; FMDV antiviral: -19%; HCMV antiviral: -16

Results for C=C(CC[C@]12OC(C(=O)O)C(O)(C(=O)O)C(C(=O)O)(O1)C(OC(=O)/C=C/[C@@H](C)C[C@@H](C)CC)C2O)[C@@H](OC(C)=O)[C@H](C)Cc1ccccc1 (stereo not given in full) ?
Vaccinia Venus: -14%; VACV mCherry inh: -2%

Results for CCOC(=O)C1CCN(Cc2cnc(Oc3ccc(OC)cc3)s2)CC1 ?
LASV entry inh: 1.5µM*; Marburg entry inh: -11%; FMDV antiviral: -11%; HCMV antiviral: 11

How did Cc1ccc(S(=O)(=O)N2C[C@@H]3[C@H]4CC[C@H](C4)[C@@H]3[C@@H](C)[C@@H]2c2cn(Cc3ccccc3)c3ncccc23)cc1 do in these assays?
Vaccinia Venus: -24%; VACV mCherry inh: inactive; FMDV antiviral: -23%; HCMV antiviral: inconclusive

How did CC(CCc1ccccc1)NC(=S)NC1CCCCC1 (stereo not given) do in these assays?
LASV entry inh: 2%; Vaccinia Venus: -10%; Marburg entry inh: 4%[46.1 µM]; VACV mCherry inh: -7%; FMDV antiviral: 4%; HCMV antiviral: -39

Results for CN(C)c1ccc(/C=c2\sc3n(c2=O)CCCN=3)cc1 ?
LASV entry inh: 2µM*; Vaccinia Venus: 1%; Marburg entry inh: inconclusive; VACV mCherry inh: inactive; FMDV antiviral: -23%; HCMV antiviral: -36

What do the screens show for `Cc1ccc(-n2nc3c(N4CCC(C(=O)N5CCCCC5)CC4)nnc(C)c3c2C)cc1`?
LASV entry inh: inconclusive; Vaccinia Venus: -25%; VACV mCherry inh: -30%; FMDV antiviral: -20%; HCMV antiviral: -39

How did COc1cc2c(cc1OC)C(C)N(C(=O)Nc1ccc(F)cc1)CC2 (stereo not given) do in these assays?
FMDV antiviral: -15%; HCMV antiviral: -102*

What do the screens show for `CCC(C)Nc1nc(-c2cccc(OC)c2O)nc2ccccc12` (stereo not given)?
LASV entry inh: inconclusive; Vaccinia Venus: inconclusive; Marburg entry inh: inconclusive; VACV mCherry inh: inconclusive; FMDV antiviral: 28µM*; HCMV antiviral: 55

How did CCOCC(=O)N1CCN(c2cccc(Cl)c2)CC1 do in these assays?
LASV entry inh: 9%; Vaccinia Venus: -5%; Marburg entry inh: inconclusive; VACV mCherry inh: -10%; FMDV antiviral: -6%; HCMV antiviral: inconclusive

What do the screens show for `Cc1ccc(-c2nnc(Nc3ccc4c(c3)OCO4)c3ccccc23)cc1S(=O)(=O)NCCO`?
LASV entry inh: -16%; Vaccinia Venus: inconclusive; Marburg entry inh: -15%; VACV mCherry inh: inconclusive; FMDV antiviral: inconclusive; HCMV antiviral: -94*

What do the screens show for `CN(C)c1ncc2nc(-c3cc(F)cc(F)c3)c(=O)n(Cc3cccs3)c2n1`?
FMDV antiviral: -3%

How did COC(=O)C1CCN(C(c2cccs2)c2sc3nc(C)nn3c2O)CC1 (stereo not given) do in these assays?
Vaccinia Venus: -9%; VACV mCherry inh: -1%; FMDV antiviral: -14%; HCMV antiviral: -14

Results for COCCCNC(=O)N1CCN(c2nnc(C)c3c(C)n(-c4ccc(Cl)cc4)nc23)CC1 ?
LASV entry inh: 15%[46.1 µM]; Vaccinia Venus: inconclusive; VACV mCherry inh: 8.9µM*; FMDV antiviral: -22%; HCMV antiviral: 2

Results for CCN(C(=O)CSc1nc2ccccc2c2nc(CCn3c(C)nc4ccccc43)nn12)c1cccc(C)c1 ?
LASV entry inh: 3%[46.1 µM]; Vaccinia Venus: 1%; VACV mCherry inh: -4%; FMDV antiviral: -13%; HCMV antiviral: 13

Results for COCC#Cc1ccc2c(c1)O[C@H](CN(C)C(=O)c1ccccc1)[C@@H](C)CN([C@H](C)CO)S2(=O)=O ?
HCMV antiviral: -6

Results for COc1ccccc1Nc1nc(N)nc(CN2CCN(Cc3ccccc3)CC2)n1 ?
LASV entry inh: 2%; Marburg entry inh: inconclusive; FMDV antiviral: -18%; HCMV antiviral: 22

How did CC[n+]1c(/C=C/Nc2ccccc2)oc2ccccc21 do in these assays?
LASV entry inh: inconclusive; Vaccinia Venus: -25%; Marburg entry inh: inconclusive; VACV mCherry inh: inconclusive; FMDV antiviral: -30%; HCMV antiviral: inconclusive

What do the screens show for `COc1cc(NC(=O)c2cc3ccccc3cc2O)c(OC)cc1Cl`?
FMDV antiviral: 13µM*; HCMV antiviral: -101*

How did Cc1cc(Nc2cccc(F)c2)nc(NCc2ccccc2)n1 do in these assays?
LASV entry inh: inconclusive; Vaccinia Venus: inconclusive; Marburg entry inh: inconclusive; VACV mCherry inh: 13µM*; FMDV antiviral: inconclusive; HCMV antiviral: 10

How did CN(CCc1ccccc1)C(=O)c1ccc(NC(=O)Cc2ccc(NC(=O)C3CCCN(C(=O)c4ccccc4)C3)cc2)cc1 (stereo not given) do in these assays?
Vaccinia Venus: -25%; VACV mCherry inh: inconclusive; FMDV antiviral: inconclusive; HCMV antiviral: -76*

How did CCn1c(Oc2ccccc2)nc2c1c(=O)n(C)c(=O)n2C do in these assays?
LASV entry inh: 3%; Vaccinia Venus: 0%; Marburg entry inh: 12%; VACV mCherry inh: -9%; FMDV antiviral: -7%; HCMV antiviral: -60*

Results for CC(=O)Nc1ccc2cc3ccc(NC(C)=O)cc3nc2c1 ?
FMDV antiviral: 57%; HCMV antiviral: -98*

What do the screens show for `NS(=O)(=O)c1ccc(N=Nc2c(-c3ccccc3)[nH]n(-c3nc(-c4ccccc4)cs3)c2=O)cc1`?
LASV entry inh: inconclusive; Vaccinia Venus: -18%; Marburg entry inh: 22µM*; VACV mCherry inh: inactive; FMDV antiviral: -20%; HCMV antiviral: -37

How did CCOc1ccc(CCNC(=O)c2cnc3c(-c4ccc(F)cc4)c(C)nn3c2C)cc1OCC do in these assays?
LASV entry inh: 1%[46.1 µM]; Vaccinia Venus: -17%; VACV mCherry inh: -15%; FMDV antiviral: -17%; HCMV antiviral: 16

How did Cc1ccc2nc(N(CCCN(C)C)C(=O)c3ccc(S(=O)(=O)N(C)C)cc3)sc2c1 do in these assays?
LASV entry inh: 12%; Vaccinia Venus: -1%; Marburg entry inh: inconclusive; VACV mCherry inh: inactive; FMDV antiviral: 0%; HCMV antiviral: 32

Results for COC(=O)C1=C(C(=O)OC)[C@@H]2Nc3ccccc3[C@@]23C[C@@H](C(=O)OC)N(C(=O)N2CCNC2=O)C3=N1 ?
Marburg entry inh: 8%[14.2 µM]
